Source: PubChem (National Center for Advancing Translational Sciences (NCATS))
Rows were chosen to be rich in hits. Some 7.4% of all compounds tested hit in one or more screens of this group.
FLuc modulator – inhibits or activates purified firefly luciferase, miR-21 counter-screen. purified FLuc, Km substrates, luminescence inhibition. Potency, µM (doses to about 57.5 µM), for the others: at the highest dose activity change, negative = inhibition, hits mostly inhibitors. 6.9% of 360,000 active. AID 588342;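 also: plate controls were vehicle for no effect and reference inhibitor for full effect; nearly all actives have a fitted effect of over 55% in size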
Target sequence (P08659 whole entry, looked up): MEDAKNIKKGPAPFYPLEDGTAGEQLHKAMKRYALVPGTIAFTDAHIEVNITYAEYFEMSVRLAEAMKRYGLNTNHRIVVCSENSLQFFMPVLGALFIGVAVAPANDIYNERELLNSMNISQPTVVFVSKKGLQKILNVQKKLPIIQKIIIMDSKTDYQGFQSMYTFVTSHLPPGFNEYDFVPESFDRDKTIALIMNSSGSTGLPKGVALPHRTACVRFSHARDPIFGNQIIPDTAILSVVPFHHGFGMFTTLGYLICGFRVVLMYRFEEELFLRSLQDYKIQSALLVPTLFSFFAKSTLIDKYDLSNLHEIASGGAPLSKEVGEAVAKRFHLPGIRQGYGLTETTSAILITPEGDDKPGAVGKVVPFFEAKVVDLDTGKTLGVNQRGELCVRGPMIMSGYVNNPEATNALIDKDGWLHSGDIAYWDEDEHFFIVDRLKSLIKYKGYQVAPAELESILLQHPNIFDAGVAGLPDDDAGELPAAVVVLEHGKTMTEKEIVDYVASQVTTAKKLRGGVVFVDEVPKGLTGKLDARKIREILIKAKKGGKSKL
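Biochemical qHTS of compounds, final roughly 60 µM downward over six points, against 10 nM purified firefly luciferase using Km concentrations of substrates (10 uM D-luciferin, 10 uM ATP) in Tris acetate pH 7.5 buffer; luminescence output.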
Rab9 prom act – activates the Rab9 promoter; AID 485297; Potency, µM (highest dose often 9.22 µM), inactives show top-dose activation, negative = inhibition, most hits filed as activators; 2.8% of 320,000 active; Huh7 Rab9 promoter-luciferase reporter, luminescence, 24 h; also: % of control where 0% means no effect; nearly all actives have a fitted effect of over 60% in size
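Huh7 cells stably carrying a Rab9 promoter-luciferase reporter, 1500 cells per well in OP-MEM I with 10% FBS, treated with compound 24 hours at 37C. Luciferase activity read by luminescence after 10 minutes with Amplite reagent.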
NPC1 promoter act – activators of NPC1 promoter. Huh7 NPC1 promoter luciferase reporter, 24 h. 2.4% of 320,000 active. AID 485313. Potency, µM (titrated, usually from 9.22 µM), for the others: top-dose activation, actives largely listed as activators; also: % of control where 0% means no effect; nearly all actives have a fitted effect of over 60% in size
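Huh7 cells stably carrying NPC1 promoter–luciferase, plated in Opti-MEM with 10% FBS for 2 h, were exposed to compound in DMSO for 24 h at 37 °C; luciferase reagent was added for 10 min and luminescence read.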
SMN2 splice up – SMN2 splice variant enhancement. HEK293 SMN2-luciferase splicing reporter, luminescence, 30-36 h. Potency, µM (doses to about 46.1 µM), without a hit: at the highest dose activity change, positive = activation, actives largely listed as activators. 2.8% of 210,000 active. AID 1458; also: % of control where 0% means no effect; nearly all actives have a fitted effect of over 55% in size
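HEK293 cells carry an SMN2 […]–luciferase reporter in which exon 7 inclusion puts luciferase in frame. Cells were plated 10-12 h before compound addition, then incubated 30-36 h at 37C. ONE-Glo luminescence was read; sodium butyrate at 4.5 mM final served as control.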
ELG1 genotox – inducers of genotoxicity in HEK293T ELG1-luciferase cells. Potency, µM (series often up to 46 µM), for inactives: top-dose activity change, positive = activation, most hits filed as activators. HEK293T ELG1-luciferase reporter, luminescence, 16 h. 1.3% of 330,000 active; also: % of control where 0% means no effect; nearly all actives have a fitted effect of over 60% in size
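Screening used a luciferase reporter fused to human ELG1 in HEK293T cells. Luminescence was read on a CCD plate imager after 16 hr exposure and 30 min ONE-Glo incubation.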
* marks the source's active call; other numbers are inactive results; u = inconclusive; x = no result given; [ ] = another dose, or the depositor's remark. Calls follow the shape of the dose curve; as a rule, active = well fitted curve in the direction sought with a large enough effect; inconclusive = small, poorly fitted or top-dose-only effect, or another doubt; inactive = no such curve, though single readings can be large; an effect the other way counts as inactive or inconclusive. Potency is read from the fitted curve at half-maximal effect.

SMILES	FLuc modulator	Rab9 prom act	NPC1 promoter act	SMN2 splice up	ELG1 genotox
CC(=O)c1c(C)[nH]c(C(=O)Nc2ccc(C)cc2Br)c1C	u	0.89µM*	3.5µM*	x	u
CC1CC(C)CN(C(=S)SCc2nc(N)nc(Nc3ccccc3)n2)C1 (stereo not given)	-6%	-5%	1%	x	-3%
CC(C)N1CCC2(CC1)N=C(c1ccc3c(c1)OCO3)CC(c1cc(Cl)ccc1O)N2 (stereo not given)	17µM*	-1%	-4%	-23%	-16%
O=C(NC1CCCC1)c1noc2c1CCCCC2	u	u	u	10µM*	14µM*
O=C(Cn1c(SCc2ccccc2F)nc2cccnc21)Nc1ccc(F)c(Cl)c1	27µM*	x	x	x	x
COc1ccccc1NC(=O)CSc1nnc(CCNC(=O)c2ccc(C)cc2)n1C	15µM*	25%	9%	x	6%
Cc1cc(/C=C2/NC(=O)NC2=O)c(C)n1-c1ccccn1	21µM*	23%	17%	u	10%
COc1ccc(-c2nc(Cn3c(SCc4ccc(C)cc4)nc4cccnc43)c(C)o2)cc1OC	6µM*	x	x	x	x
O=C(c1cccs1)N(CCN1CCCCC1)CC1CCCN(C2CCCC2)C1 (stereo not given)	17µM*	u	23%	x	18%
COc1ccc2nc(N(Cc3cccnc3)C(=O)COc3ccccc3)sc2c1	-11%	x	x	x	x
Cc1ccc2nc(Cl)c3cc(C(=O)NC4CCC(C)CC4)sc3c2c1 (stereo not given)	-7%	x	x	-5%	x
CCCCCC(=O)Nc1ccc2oc(-c3cncc(Br)c3)nc2c1	7%	1.6µM*	0.71µM*	11µM*	u
Cc1ccc(CSc2nc3ccncc3n2Cc2nc(-c3ccc(Cl)cc3)oc2C)cc1	u	x	x	0%	x
C(=N\Nc1nc(Nc2ccccc2)nc(N2CCCCC2)n1)/c1ccco1	6µM*	26%	5%	x	-11%
Cc1nc(-c2coc3cc(O)c(C)cc3c2=O)cs1	0.95µM*	u	u	25µM*	u
CN1CCSc2ccc(C(=O)Nc3cccc(F)c3)cc21	1.7µM*	1µM*	1.4µM*	x	2.1µM*
CCCN1C=CC(=C/C=C(\C#N)C(=O)OCC)C=C1	6µM*	4µM*	4µM*	14µM*	u
CCc1c(C)nc(SCC(N)=O)c(C#N)c1C	4%	7%	0%	2%	0%
N#Cc1c(-n2ncnc2-c2cccc(Br)c2)sc2c1CCCCC2	3.4µM*	x	x	-3%	x
COC(=O)c1sc2cccc(F)c2c1S(=O)(=O)N1CCN(c2ccccc2OC)CC1	-3%	x	x	x	x
Cc1ccccc1C(=O)NC1(C(F)(F)F)N=C(c2ccccc2)N(Cc2ccccc2)C1=O (stereo not given)	-10%	x	x	-3%	x
Nc1nc(SCC(=O)Nc2ccccc2)nc2nc3c(cc12)CCCC3	u	22%	10%	u	3%
COc1cc(OC)cc(C(=O)Nc2cc(-c3nc4ccccc4s3)ccc2OC)c1	u	x	x	2%	x
COc1cc(SC)ccc1C(=O)Nc1ccc2c(c1)CCC2	2.1µM*	4µM*	4µM*	x	u
O=c1c(-c2ccc(F)c(F)c2)nc2cncnc2n1Cc1ccccc1	x	x	x	-26%	x
SMILES	FLuc modulator	Rab9 prom act	NPC1 promoter act	SMN2 splice up	ELG1 genotox
COc1ccc(NC(=O)c2oc3ccc(S(=O)(=O)N(C)C4CCCCC4)cc3c2C)cc1Cl	-3%	x	x	x	x
C/C(=N/O)c1ccc2cc(Br)c3ccccc3c2c1	x	x	x	-10%[9.22 µM]	x
CSc1ccc(-c2nc3cnccn3c2Nc2ccc3c(c2)OCO3)cc1	19µM*	-4%	0%	-2%	-1%
Cc1ccc(C(=O)Nc2cc3nn(-c4ccccc4)nc3cc2Cl)c(C)c1	1%	x	x	-2%	x
COc1ccc(CNC(=O)CCc2c(C)nc3c4cccnc4nn3c2C)cc1	1%	x	x	-8%	x
CC(C)CCN(Cc1ccco1)C(=O)c1cc2c(s1)-c1ccccc1OC2	-1%	x	x	-33%	x
O=C(COc1ccccc1)NS(=O)(=O)c1ccc(Cl)cc1	17µM*	5%	16%	x	10%
CCOC(=O)C1CCN(C(=O)Nc2ccc3c(c2)nc(C)n3C)CC1	0%	u	u	11µM*	u
COc1ccc(OC)c(S(=O)(=O)N2Cc3ccccc3CC2C(=O)Nc2nccs2)c1 (stereo not given)	3%[2.3 µM]	u	3%	35µM*	14%
COc1cccc(NC(=O)c2nnn(Cc3cccc(C(F)(F)F)c3)c2N)c1	3%	x	x	6%	x
COC(=O)c1c(C)[nH]c(C(=O)/C=C/c2ccccc2)c1C	0.48µM*	1.4µM*	2.2µM*	2.2µM*	12µM*
O=C(COc1ccc(Cl)cc1)N1CCCCCCC1	-16%	19%	17%	x	1%
CC1=CC2C(=O)c3cccc(O)c3C(=O)C2C(O)=C1 (stereo not given)	x	x	x	-4%	x
Cc1cc(C(=O)CSc2nnc(Cc3ccccc3)o2)c(C)n1Cc1ccc2c(c1)OCO2	-22%	-6%	-6%	-49%	-6%
NC(=O)c1cc(S(=O)(=O)NCC2CCC(C(=O)Nc3cccc(Cl)c3)CC2)cs1 (stereo not given)	-6%	x	x	x	x
O=C(Nc1cccc(F)c1)C1CCN(c2nc3ccccc3nc2C(F)(F)F)CC1	-1%	x	x	x	x
Cc1cc2c(cc1C)CN(c1ccccc1)C2	0.67µM*	1µM*	1.1µM*	x	2.3µM*
O=C(Nc1ccc2c(c1)CCC2)c1ccc(F)cc1	1.1µM*	0.45µM*	0.71µM*	2.2µM*	1.6µM*
Nc1nnc(SCC(=O)c2ccc3ccccc3c2)s1	19µM*	4µM*	4.5µM*	u	12µM*
Cc1csc2ncc(C(=O)Nc3cccc(C(F)(F)F)c3)c(=O)n12	1%	29%	22%	u	u
CCn1c(NC(=O)c2ccccc2)nc2ccccc21	17µM*	u	27%	x	12%
CC1CCCN(C(=S)Nc2ccc(Nc3ccccc3)cc2)C1 (stereo not given)	u	3.5µM*	28%	x	7%
C/C(=N\Nc1nc2ccccc2[nH]1)c1ccc(C)o1	11µM*	u	22%	18µM*	u
Cc1nn(-c2ccccc2)c(Cl)c1/C=N/NC(=O)c1cccnc1	13µM*	1%	0%	u	9%
Cn1c(SCC(=O)NCc2cccs2)nnc1-c1cccs1	3%	x	x	-14%	x
COc1cccc(-n2ccnc2SCC(=O)Nc2cccc3ccccc23)c1	-12%	x	x	x	x
Cc1ccc(CCNC(=O)c2c3c(nc4ccccc24)C(=O)N(C2CCCCC2)C3)cc1	-4%	x	x	x	x
O=c1cc(-c2ccccc2)oc2ccc(O)cc12	9.5µM*	4µM*	2.8µM*	x	21µM*
C=CCn1c(SCc2ccc(C(=O)Nc3nccs3)cc2)nnc1-c1ccc(C)c(Cl)c1	11µM*	-1%	1%	-97%	-14%
